Results filed as inconclusive are left out. A call without a number means that no potency is given here. Calls of active or inactive are those of the source. The call rests on the fitted dose curve; in most records, active means well fitted inhibition curve with a large enough effect; inconclusive means small, poorly fitted or top-dose-only effect; inactive means flat fitted curve, though single readings scatter.

In this experiment the target is Luciferin 4-monooxygenase (Photinus pyralis) (UniProt P08659). Briefly: Counterscreen Assay for Enhancers of SMN2 Splice Variant Expression: Interaction with Luciferase Reporter for Further Probe SAR. As to conditions: purified firefly luciferase, luminescence, 5 min; series mostly up to 57.5 µM. The source says: NIH Chemical Genomics Center [NCGC] NIH Molecular Libraries Probe Production centers Network [MLPCN] MLPCN Grant: R03 MH084179-01 Assay Submitter (PI): Elliot Androphy NCGC Assay Overview: Spinal muscular atrophy (SMA) is caused by insufficient levels of the survival motor neuron protein SMN. The SMN locus on chromosome 5q13 contains two inverted copies of SMN called SMN1 and SMN2 which are 99% identical at the amino acid level. SMN1 is a fully functional protein and SMN2 skips exon 7 90% of the time. Skipping of exon 7 produces non-functional protein product. 10% of the SMN2 protein includes exon 7 and is fully functional. In the SMA disease state, mutations in the SMN1 locus are the cause of the disease state. Because only 10% of SMN2 is of the fully functional form, it is not sufficient to overcome the deficiency produced by the loss of the SMN1 product. A therapy that either increases the amount of SMN2 product made increases the inclusion of exon 7 has been proposed for the treatment of SMA. We have designed an assay to identify small molecules that can increase the amount of functional SMN2 product by appending a luciferase reporter gene after the native SMN2 gene, such that inclusion of exon 7 in the expressed product places the luciferase sequence in frame, thus generating functional luciferase enzyme. One potential source of false positives in the primary screening assay is stabilization of the reporter luciferase via direct binding. This assay attempts to identify such compounds by screening directly for luciferase activity in the absence of the cellular system.
Luciferin 4-monooxygenase (Photinus pyralis), sequence (P08659 whole entry, looked up, canonical isoform): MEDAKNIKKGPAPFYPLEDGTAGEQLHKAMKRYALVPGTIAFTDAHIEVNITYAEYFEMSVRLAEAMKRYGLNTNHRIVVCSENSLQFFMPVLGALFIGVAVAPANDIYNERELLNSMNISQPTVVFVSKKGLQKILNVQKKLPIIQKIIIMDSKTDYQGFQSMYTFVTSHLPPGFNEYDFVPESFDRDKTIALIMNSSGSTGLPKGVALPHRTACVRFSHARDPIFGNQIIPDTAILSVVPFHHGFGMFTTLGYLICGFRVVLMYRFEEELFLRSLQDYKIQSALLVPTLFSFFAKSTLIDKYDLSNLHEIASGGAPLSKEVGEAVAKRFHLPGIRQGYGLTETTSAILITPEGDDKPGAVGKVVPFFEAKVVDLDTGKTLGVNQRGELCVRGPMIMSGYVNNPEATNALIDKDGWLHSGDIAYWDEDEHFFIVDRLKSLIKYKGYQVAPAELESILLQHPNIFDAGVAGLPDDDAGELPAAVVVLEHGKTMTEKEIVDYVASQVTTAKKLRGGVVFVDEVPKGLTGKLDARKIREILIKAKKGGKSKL
NCGC Assay Protocol Summary: The primary screen utilizes a luciferase reporter gene assay, combining the promoter and splicing based cassettes in tandem with the major portion of the native SMN1 cDNA, and then transfected into HEK293 cells. Compounds that modulate luciferase signal presumably modulate expression of […]. In this assay, we utilize purified firefly luciferase in lieu of a cellular reporter to identify compounds interacting directly with luciferase in the primary screen. Sequence, Parameter, Value, Description (1) Reagent, 2.5 uL, Enzyme in buffer (note A) (2) Compound, 23 nL, From stock solutions (3) Time, 5 minutes, Room temp (4) Reagent#2.5 ul, Luciferase detection reagent (note B) (5) Detector, 1 sec integrate, Luminescent read on Viewlux (note C) Sigma enzyme (1 mg) considered to be MW 61,000 diluted in 357 ul assay buffer to 50 uM stock. A - Enzyme and buffer consists of 50 mM Tris-acetate pH 7.6, 10 mM Mg acetate 0.05% BSA, 0.01% Tween and 5 nM firefly luciferase B - Detection reagent = britelite plus diluted 1:10 in PBS C - Viewlux settings were 1 second integration medium sensitivity Keywords: Spinal muscular atrophy, SMA, SMN2, high throughput screening, MLSMR, MLPCN, NIH Roadmap, qHTS and NCGC
A general note: A counterscreen serves to expose hits that act by an unwanted route or on another target.
On to `NC(=O)C1CCN(c2ncc(-c3ccc4c(c3)OCCCO4)s2)CC1`, for which the Potency was 2.84 µM (active).

For the compound `NC(=O)C1CCN(c2ncc(Br)cn2)CC1`, the Potency result is “inactive”.

For `NC(=O)C1CCN(c2nc(-c3cccc(Br)c3)cs2)CC1`, the Potency is 31.8 µM (active).

Consider `NC(=O)C1CCN(c2nc(-c3ccc4c(c3)OCO4)cs2)CC1`, for which the Potency is 28.4 µM (active).

Turning to `NC(=O)C1CCN(c2ncc(-c3ccc4c(c3)OCCO4)s2)CC1`, the Potency is 5.05 µM (active).

On to `COc1ccccc1-c1csc(N2CCC(C(N)=O)CC2)n1`, for which the Potency result is “inactive”.

For `O=C(c1ccco1)N1CCN(c2nc(-c3ccc(Br)cc3)cs2)CC1`, the Potency result was “inactive”.

Consider `O=C(C1CCN(c2nc(-c3ccc(Br)cc3)cs2)CC1)N1CCNCC1`, for which the Potency entry was “inactive”.

Turning to `NC(=O)C1CCN(c2ncc(-c3ccc(Br)cc3)s2)CC1`, the Potency is 4.01 µM (active).

Regarding `CCOC(=O)C1CCN(c2nc(-c3ccc(Br)cc3)cs2)CC1`, the Potency entry was “inactive”.

For the compound `NC(=O)C1CCN(c2nc(-c3ccc(C(F)(F)F)cc3)cs2)CC1`, the Potency is 20.1 µM (active).

On to `CC(=O)N1CCN(c2nc(-c3ccc(Br)cc3)cs2)CC1`, for which the Potency was 0.8 µM (active).

As for `CS(=O)(=O)c1ccc(-c2csc(N3CCC(C(N)=O)CC3)n2)cc1`, the Potency entry is “inactive”.

As to `NC1CCN(c2nc(-c3ccc(Br)cc3)cs2)CC1`, the Potency is 2.01 µM (active).

In the case of `NC(=O)C1CCN(c2nnc(-c3ccc(Br)cc3)s2)CC1`, the Potency entry was “inactive”.

In the case of `N#Cc1ccccc1-c1csc(N2CCC(C(N)=O)CC2)n1`, the Potency result is “inactive”.

Take `NC(=O)C1CCN(c2ncc(-c3ccc4c(c3)OCO4)s2)CC1`: the Potency is 3.18 µM (active).

As to `COc1ccc(-c2csc(N3CCC(C(N)=O)CC3)n2)cc1OC`, the Potency entry was “inactive”.

In the case of `CC(C)(C)OC(=O)NC1CCN(c2nc(-c3ccc(Br)cc3)cs2)CC1`, the Potency result is “inactive”.

In the case of `CN(C)c1cccc(-c2cnc(N3CCC(C(N)=O)CC3)s2)c1`, the Potency was 0.635 µM (active).

In the case of `NC(=O)C1CCN(c2nc(-c3cccc(C(F)(F)F)c3)cs2)CC1`, the Potency entry was “inactive”.

Regarding `c1c[nH]c(C2CCN(c3ncc(-c4ccc5c(c4)OCCCO5)s3)CC2)n1`, the Potency is 10.1 µM (active).

For `CC(C)Oc1cccc(-c2cnc(N3CCC(C(N)=O)CC3)s2)c1`, the Potency is 0.8 µM (active).

Turning to `NC(=O)C1CCN(c2nc(-c3cccc4sc5ccccc5c34)cs2)CC1`, the Potency was 31.8 µM (active).

In the case of `CN(C)c1cccc(-c2ncnc(N3CCC(C(N)=O)CC3)n2)c1`, the Potency result was “inactive”.

In the case of `Nc1nc(N)c2c(OCC3CCN(Cc4ccccc4F)CC3)cccc2n1`, the Potency result was “inactive”.

Regarding `Brc1ccc(-c2csc(N3CCNCC3)n2)cc1`, the Potency entry was “inactive”.

As for `CC(=O)C1CCN(c2ncc(-c3cccc(N(C)C)c3)s2)CC1`, the Potency was 5.05 µM (active).

On to `CS(=O)(=O)N1CCN(c2nc(-c3ccc(Br)cc3)cs2)CC1`, for which the Potency entry is “inactive”.

Consider `NC(=O)C1CCN(c2nc(-c3ccccc3Cl)cs2)CC1`, for which the Potency result was “inactive”.

As for `NC(=O)C1CCN(c2nccc(-c3ccc4c(c3)OCCCO4)n2)CC1`, the Potency entry was “inactive”.

Consider `Cc1ccc(-c2cnc(N3CCC(C(N)=O)CC3)s2)cc1`, for which the Potency is 5.05 µM (active).

For `CC(=O)NC1CCN(c2nc(-c3ccc(Br)cc3)cs2)CC1`, the Potency entry was “inactive”.

With `CCOc1ccc(-c2csc(N3CCC(C(N)=O)CC3)n2)cc1`, the Potency result was “inactive”.

With `CC(C)Oc1cccc(-c2ccnc(N3CCC(C(N)=O)CC3)n2)c1`, the Potency was 10.1 µM (active).

Turning to `COc1ccc(-c2cnc(N3CCC(C(N)=O)CC3)s2)cc1OC`, the Potency result was “inactive”.

Regarding `CN(C)c1cccc(-c2cnc(N3CCC(C(N)=O)CC3)nc2)c1`, the Potency was 11.3 µM (active).

On to `NC(=O)C1CCN(c2ncc(-c3ccc(Cl)cc3)s2)CC1`, for which the Potency was 10.1 µM (active).

On to `CN(C)C(=O)C1CCN(c2nc(-c3ccc(Br)cc3)cs2)CC1`, for which the Potency was 8 µM (active).

Consider `CC(=O)Nc1ccc(-c2csc(N3CCC(C(N)=O)CC3)n2)cc1`, for which the Potency entry was “inactive”.
